In PubChem BioAssay AID2685 (National Center for Advancing Translational Sciences (NCATS), 2010):
Hit rate of the full screen: of about 320,000 compounds, about 2,100 (0.66%) were called active. Not shown: some 53% with an inconclusive outcome. The call rests on the fitted dose curve; in most records, active means well fitted inhibition curve with a large enough effect in the signal ratio, with a control signal flat (not every such curve was filed as active); inconclusive means small, poorly fitted or top-dose-only effect, or effect the other way, or a change in a side signal; inactive means flat fitted curve, though single readings scatter; the % refers to the signal ratio. What follows is part of a selection rich in actives, with near analogues and random picks from the rest.

Assay: qHTS Assay for Lipid Storage Modulators in Drosophila S3 Cells;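 on cell number change: cells counted by Cell Tracker Red CMTPX staining in the red channel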; on lipid storage change, negative = inhibition: on the % scale 0 is the no-effect control and ±100 the full control effect
Settings: BODIPY lipid droplet fluorescence, 18-24 h, cells fed with added oleic acid; cell number change: measured here: cell count max response; series mostly up to 46.1 µM; lipid storage change, negative = inhibition: at the top concentration
Method in brief: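 Laser-scanning cytometry quantifies lipid droplet accumulation (500–530 nm total intensity; droplet/cell object ratio) in oleic acid-fed (400 uM added) Drosophila S3 cells treated with a concentration series. 20 uM Triacsin C defined 100% inhibition.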
Potency means the concentration at half of the fitted maximal effect.

| Structure (SMILES) | lipid storage change, negative = inhibition | cell number change [%] | Potency | outcome |
| --- | --- | --- | --- | --- |
| COc1cccc(NC(=O)COc2ccc(C(=O)N3CCN(C)CC3)cc2)c1 | – | 10.4 | – | inactive |
| CC(C)(C)c1cc(C(=S)N2CCN(CCO)CC2)cc(C(C)(C)C)c1O | – | – | – | inactive |
| Cn1nnnc1SCCNCc1cc(Cl)ccc1OCc1ccccc1 | – | 3.31 | 5.8 µM (active) | – |
| CN(C)C(=O)NC(Nc1ccc(Cl)cc1Cl)C(Cl)(Cl)Cl (stereo not given) | – | – | – | inactive |
| Cc1ccc(-c2nnc(SCC(=O)Nc3nccs3)n2N)cc1 | -7.51% (inactive) | -14.7 | – | – |
| CC(C)c1nc2sc3c(=O)[nH]c(=S)[nH]c3c2c2c1CCC2 | – | 5.1 | 20.6 µM (active) | – |
| O=C(O)c1ccc(N=Nc2c(O)[nH]c3ccc(Br)cc23)cc1 | -23.1% (inactive) | 13.1 | – | – |
| Cn1c2c(c(=O)n(C)c1=O)C(NC(=O)c1cccs1)(C(F)(F)F)C(=O)N2 (stereo not given) | -10.5% (inactive) | -6.48 | – | – |
| Cc1ccc(NC(=O)c2sccc2C)cc1[N+](=O)[O-] | – | 7.44 | 8.2 µM (active) | – |
| Cc1ccc(C(=O)NNC(=O)c2ccc(S(=O)(=O)N3CCOCC3)cc2)cc1 | -19.9% (inactive) | 13.5 | – | – |
| O=C(O)CCC(=O)Nc1ccc(/C=C/C(=O)C2CC2)cc1 | 4.47% (inactive) | 0.554 | – | – |
| COc1ccc(-n2c(C)cc(C(=O)NC3CCCCC3)c2C)cc1 | -14.2% (inactive) | -26.1 | – | – |
| O=[N+]([O-])c1cc([N+](=O)[O-])c(Oc2c(F)ccc(F)c2F)cc1NN1CCCCC1 | – | -0.599 | – | inactive |
| O=C(Nc1nncs1)c1cccc(S(=O)(=O)N2CCOCC2)c1 | – | -2.32 | 23.1 µM (active) | – |
| Cc1cc(=O)n2nc(N3CCC(C(=O)N4CCN(C)CC4)CC3)sc2n1 | – | 5.43 | 6.51 µM (active) | – |
| CC(NC(=O)CN(c1ccc(Br)cc1)S(C)(=O)=O)c1ccccc1 (stereo not given) | -4.37% (inactive) | 6.99 | – | – |
| Cc1ccc(S(=O)(=O)NC(CC(=O)n2nc(C)cc2C)c2ccccc2)cc1 (stereo not given) | – | – | – | inactive |
| COc1ccc(Cl)cc1NC(=O)CN(C)C1CCCCC1 | 10.9% (inactive) | -8.15 | – | – |
| CCCn1c(SCC(=O)NC2CC2)nnc1-c1cccs1 | -14.1% (inactive) | 9.09 | – | – |
| NC(=O)C(c1ccc(Cl)cc1)c1ncc(C(F)(F)F)cc1Cl (stereo not given) | 20.1% (inactive) | 6.15 | – | – |
| CC(NC(=O)Cc1ccc(S(=O)(=O)N2CCOCC2)s1)c1ccc(Cl)c(Cl)c1 (stereo not given) | 4.21% (inactive) | -8.77 | – | – |
| CC(=O)NC(c1ccco1)c1cc(F)c2cccnc2c1O (stereo not given) | -4.42% (inactive) | -4.72 | – | – |
| NS(=O)(=O)c1ccc(NC(=O)Nc2ccc(Cl)cc2)cc1 | -5.77% (inactive) | -17.6 | – | – |
| Cc1ccc(C(=O)N2CCN(c3ccc(NC(=O)c4ccc5c(c4)OCCO5)cc3)CC2)cc1 | 0.0275% (inactive) | – | – | – |

| Structure (SMILES) | lipid storage change, negative = inhibition | cell number change [%] | Potency | outcome |
| --- | --- | --- | --- | --- |
| Cc1ccc(S(=O)(=O)N(CC(=O)O)Cc2ccco2)cc1 | -18.7% (inactive) | 0.734 | – | – |
| NNC(=O)/C(=C\c1ccc(Br)cc1)NC(=O)c1cccs1 | 0.151% (inactive) | 2.9 | – | – |
| C[C@@H](NC(=O)c1nc[nH]c1C(=O)N[C@@H](Cc1ccccc1)C(=O)OCc1ccccc1)c1ccccc1 | – | -24.1 | – | inactive |
| O=C(NNS(=O)(=O)c1ccccc1)c1cnn(-c2ccccc2)c1-n1cccc1 | 7.45% (inactive) | 9.3 | – | – |
| CCOC(=O)C1=NN(c2cccc(Cl)c2)C2=NC(C)=C(C(=O)OC)C(c3cccs3)N12 (stereo not given) | -3.04% (inactive) | -18.3 | – | – |
| CCCNC(=S)Nc1ccc(Cl)cc1C | -8.54% (inactive) | -19.9 | – | – |
| COc1ccc(CC(=O)NNC(=O)CSc2nnc(C)n2-c2ccccc2)cc1 | – | -9.57 | – | inactive |
| O=C(CCCN1C(=O)/C(=C/c2ccccc2)SC1=S)N1CCOCC1 | – | 15.4 | – | inactive |
| COc1ccccc1COC(=O)c1ccc(S(=O)(=O)N2CCOCC2)cc1 | – | -3.67 | – | inactive |
| CC(OC(=O)c1nsc(Cl)c1Cl)C(=O)NCc1cccs1 (stereo not given) | – | 2.66 | 32.6 µM (active) | – |
| O=C(NNC(=O)c1ccc2ccccc2n1)c1ccc(O)cc1 | 13% (inactive) | -5.74 | – | – |
| O=C1Nc2cc(C(=O)N3CCc4ccccc4C3)ccc2S/C1=C\c1ccccc1 | – | 17.1 | 0.651 µM (active) | – |
| Cc1ccc(OCC(=O)N2CCCC(CO)(CCOc3ccccc3)C2)cc1 (stereo not given) | – | 13.9 | 14.6 µM (active) | – |
| CSC1=NNC(c2ccc(C(C)(C)C)cc2)=NN1 | 3.5% (inactive) | 21 | – | – |
| O=C1c2ccccc2C(=O)c2c1cccc2N1CCN(Cc2ccccc2)CC1 | – | – | 18.4 µM (active) | – |
| CCOC(=O)c1sc2nc(C)nc(SCC(=O)NC(C)CCc3ccccc3)c2c1C (stereo not given) | – | – | – | inactive |
| COc1cccc(/C(C)=N/NC(=O)c2cc(-c3cccnc3)nc3ccccc23)c1 | 14.6% (inactive) | 11.2 | – | – |
| COc1ccccc1CNC(=O)N1CCN(S(=O)(=O)c2ccc(Cl)cc2)CC1 | – | 1.35 | 0.13 µM (active) | – |
| Cc1ccc(Cl)cc1NC(=S)N(CCN(C)C)C(C)c1ccccn1 (stereo not given) | 6.34% (inactive) | 25.6 | – | – |
| CCCCN(C(=O)CCC(=O)OCC(=O)NCc1ccccc1)c1c(N)n(CCC)c(=O)[nH]c1=O | -9.31% (inactive) | -13.8 | – | – |
| CC(=O)Cn1c(C(F)(F)F)nc2ccccc21 | -2.72% (inactive) | -7.24 | – | – |
| COc1ccc(OC)c(S(=O)(=O)N2CCCC(C(=O)N3CCCCCC3)C2)c1 (stereo not given) | – | -13.8 | 3.26 µM (active) | – |
| O=C(Nc1ccccc1)Nc1n[nH]c2nnc(-c3ccccc3)c(-c3ccccc3)c12 | -13% (inactive) | 9.52 | – | – |
| Cc1cc(C)cc(C(=O)OCC(=O)N2CCCCCC2)c1 | 0.176% (inactive) | -14.4 | – | – |
